Measured values reported in PubChem BioAssay (Tox21).
Records with an inconclusive call do not appear. Active and inactive are the calls of the source. Unless noted, calls come from the whole dose curve.

Legend:
[1] = Nuclear factor erythroid 2-related factor 2/antioxidant responsive element (Nrf2/ARE) small molecule agonists: qHTS cell viability counter screen in human keratinocytes (AID 1919968; active = well fitted curve in the direction sought with a large enough effect in the repeat runs; an effect the other way counts as inactive or inconclusive; note: nearly all actives have a fitted effect of over 55% in size; note: potency is the fitted concentration of half-maximal effect)
Method in brief: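 KeratinoSens HaCaT cells, 1,500/well, preincubated 5 h, then exposed to compounds in DMSO for 23 h at 37 C/5% CO2. Viability read as CellTiter-Fluor fluorescence after 1 h, in the same wells as the ARE-luciferase read.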

[2] = Nuclear factor erythroid 2-related factor 2/antioxidant responsive element (Nrf2/ARE) small molecule agonists: luciferase reporter gene qHTS assay in human keratinocytes (AID 1919969); note: nearly all actives have a fitted effect of over 35% in size
[3] = biological target: Gonadotropin-releasing hormone receptor (Homo sapiens) (UniProt P30968); assay: Human gonadotropin-releasing hormone receptor (GnRHR) small molecule agonists, calcium flux assay in GnRHR-HEK293 cells (AID 1920063); note: nearly all actives have a fitted effect of over 35% in size; note: potency is the fitted concentration of half-maximal effect
Chain of Gonadotropin-releasing hormone receptor (Homo sapiens) (P30968 whole entry, looked up): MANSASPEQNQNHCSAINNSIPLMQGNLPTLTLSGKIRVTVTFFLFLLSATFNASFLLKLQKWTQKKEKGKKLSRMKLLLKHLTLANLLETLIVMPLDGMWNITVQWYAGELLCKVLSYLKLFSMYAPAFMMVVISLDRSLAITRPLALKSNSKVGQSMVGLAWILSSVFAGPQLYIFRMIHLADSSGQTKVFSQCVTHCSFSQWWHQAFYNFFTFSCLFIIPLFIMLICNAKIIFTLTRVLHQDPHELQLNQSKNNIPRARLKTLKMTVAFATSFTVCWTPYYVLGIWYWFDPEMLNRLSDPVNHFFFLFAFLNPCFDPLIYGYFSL
Method in brief: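 HEK293 cells stably expressing human GnRHR were dye-loaded for 1 h at 37 C. Compound was added in agonist mode and fluorescence (Ex/Em 480/540) recorded kinetically for 3 min. Fifteen concentrations, triplicates.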

[4] = biological target: KiSS-1 receptor (Homo sapiens) (UniProt Q969F8); assay: Human kisspeptin (KISS1R) small molecule agonists, calcium flux assay in KISS1R-HEK293 cells (AID 1920064; active = well fitted curve in the direction sought with a large enough effect in the repeat runs; an effect the other way counts as inactive or inconclusive)
Chain of KiSS-1 receptor (Homo sapiens) (Q969F8 whole entry, looked up): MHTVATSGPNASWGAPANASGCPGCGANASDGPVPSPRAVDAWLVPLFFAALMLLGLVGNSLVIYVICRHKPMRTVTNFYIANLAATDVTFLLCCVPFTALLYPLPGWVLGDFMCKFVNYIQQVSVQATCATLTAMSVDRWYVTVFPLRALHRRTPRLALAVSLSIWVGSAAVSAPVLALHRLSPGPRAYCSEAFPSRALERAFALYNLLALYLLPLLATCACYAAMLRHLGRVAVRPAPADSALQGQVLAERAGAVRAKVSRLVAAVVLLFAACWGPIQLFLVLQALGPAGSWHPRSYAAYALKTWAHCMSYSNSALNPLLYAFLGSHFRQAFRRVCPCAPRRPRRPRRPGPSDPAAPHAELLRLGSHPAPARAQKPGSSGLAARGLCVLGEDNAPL
Method in brief: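 HEK293 cells stably expressing human KISS1R were loaded with calcium dye for 1 h at 37 C, then given compound; fluorescence (Ex/Em 480/540) was read kinetically for 3 min. Fifteen concentrations, triplicate.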

[5] = G protein-coupled receptor (GPCR) small molecule agonists, calcium flux assay: HEK293 wild type cell line counter screen (AID 1920065)
Method in brief: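 Wild-type HEK293 cells plated 18 h, loaded with calcium dye 1 h at 37 C, then compounds added in agonist mode (ATP as positive control). Kinetic fluorescence Ex/Em 480/540 recorded 3 min at 1 sec intervals; 15 concentrations, triplicate.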

[6] = p53 small molecule agonists, cell-based qHTS assay with human liver microsomes (AID 1963577);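 note: p53 response element beta-lactamase reporter cells with liver microsomes plus NADPH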
Method in brief: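 In this qHTS, p53 response-element beta-lactamase cells receive test compound together with a microsome/NADPH activating system (0.5 mg/mL final each) and are incubated 16 h at 37 C before LiveBLAzer fluorescence detection.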

[7] = p53 small molecule agonists, cell-based qHTS assay with rat liver microsomes (AID 1963578)
Method in brief: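 Agonist mode in p53RE-bla reporter cells, with compounds co-incubated 16 h at 37 C alongside 0.5 mg/mL rat liver microsomes and 0.5 mg/mL NADPH (final), followed by a 2 h LiveBLAzer detection step.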

[8] = p53 small molecule agonists, cell-based qHTS assay with human liver microsomes: qHTS cell viability counter screen (AID 1963579); note: nearly all actives have a fitted effect of over 45% in size
Method in brief: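 Metabolically activated exposure: compounds, human liver microsomes and NADPH (0.5 mg/mL final apiece) were added to p53RE-bla cells seeded 5 h earlier, left 16 h at 37 C, and then assessed for viability by CellTiter-Glo luminescence.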

[9] = p53 small molecule agonists, cell-based qHTS assay: qHTS cell viability counter screen (AID 1963581); note: nearly all actives have a fitted effect of over 45% in size
Method in brief: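 p53RE-bla HCT-116 cells, compounds added 5 h after plating and incubated 16 h at 37 C. Cytotoxicity measured in the same wells as intracellular ATP by CellTiter-Glo luminescence after 30 min at room temperature.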

[10] = p53 small molecule agonists, cell-based qHTS assay (AID 1963582; active = well fitted activation curve with a large enough effect in the signal ratio in the repeat runs, not every such curve was filed as active; the % refers to the signal ratio)
Method in brief: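 p53RE-bla reporter cells, compounds added in DMSO after 5 h plating, incubated 16 h at 37 C. Beta-lactamase read via 2 h room-temperature LiveBLAzer B/G FRET substrate, fluorescence intensity.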

[11] = biological target: 5-hydroxytryptamine receptor 2A (Homo sapiens) (UniProt P28223); assay: 5-hydroxytryptamine receptor 2A (HTR2A) small molecule antagonists, cell-based qHTS assay (AID 1963586); note: nearly all actives have a fitted effect of over 45% in size
Chain of 5-hydroxytryptamine receptor 2A (Homo sapiens) (P28223 whole entry, looked up): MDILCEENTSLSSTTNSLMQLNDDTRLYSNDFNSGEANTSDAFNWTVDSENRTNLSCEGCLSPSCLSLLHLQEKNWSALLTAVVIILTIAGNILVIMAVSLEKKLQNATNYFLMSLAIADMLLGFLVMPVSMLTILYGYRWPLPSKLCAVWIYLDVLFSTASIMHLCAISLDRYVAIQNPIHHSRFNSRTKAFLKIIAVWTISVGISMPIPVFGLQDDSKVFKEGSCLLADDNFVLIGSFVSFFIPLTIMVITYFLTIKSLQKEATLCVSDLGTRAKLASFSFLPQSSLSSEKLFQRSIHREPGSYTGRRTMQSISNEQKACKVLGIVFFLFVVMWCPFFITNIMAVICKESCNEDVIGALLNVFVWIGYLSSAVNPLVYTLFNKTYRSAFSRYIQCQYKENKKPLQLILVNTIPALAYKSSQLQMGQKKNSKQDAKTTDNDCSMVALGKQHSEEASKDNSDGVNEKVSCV
Method in brief: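 Antagonist-mode intracellular calcium assay: DOI (4 nM) added after 5 min compound pre-incubation at room temperature to dye-loaded HTR2A-CHO cells. Fluorescence followed for 3 min, sampled every second.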

[12] = biological target: 5-hydroxytryptamine receptor 2A (Homo sapiens) (UniProt P28223); assay: 5-hydroxytryptamine receptor 2A (HTR2A) small molecule agonists, cell-based qHTS assay (AID 1963587); note: nearly all actives have a fitted effect of over 30% in size; note: potency is the fitted concentration of half-maximal effect
Method in brief: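 HTR2A-CHO cells, plated 18 h at 37 C/5% CO2, dye-loaded 1 h at 37 C; compounds in DMSO added by pin tool (agonist mode). Intracellular calcium flux read as kinetic fluorescence on FDSS over 2 min at 1 s intervals.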

[13] = biological target: Muscarinic acetylcholine receptor M1 (Homo sapiens) (UniProt P11229); assay: Cholinergic receptor muscarinic 1 (CHRM1) small molecule antagonists, cell-based qHTS assay (AID 1963588); note: nearly all actives have a fitted effect of over 40% in size
Chain of Muscarinic acetylcholine receptor M1 (Homo sapiens) (P11229 whole entry, looked up): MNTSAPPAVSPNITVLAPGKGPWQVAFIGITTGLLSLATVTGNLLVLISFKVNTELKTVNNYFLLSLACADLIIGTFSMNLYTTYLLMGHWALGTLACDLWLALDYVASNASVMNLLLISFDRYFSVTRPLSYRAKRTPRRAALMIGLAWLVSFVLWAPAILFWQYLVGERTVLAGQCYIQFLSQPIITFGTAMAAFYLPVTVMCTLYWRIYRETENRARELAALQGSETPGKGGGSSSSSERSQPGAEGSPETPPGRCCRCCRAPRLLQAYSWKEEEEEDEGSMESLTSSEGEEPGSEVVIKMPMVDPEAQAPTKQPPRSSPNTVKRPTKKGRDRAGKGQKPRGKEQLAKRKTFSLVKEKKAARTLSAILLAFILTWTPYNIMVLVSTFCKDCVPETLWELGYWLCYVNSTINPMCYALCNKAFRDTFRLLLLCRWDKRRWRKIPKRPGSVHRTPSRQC
Method in brief: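 CHRM1-CHO calcium-flux assay, antagonist mode. Cells were seeded 18 h, dye-loaded 1 h at 37 C and given compound for 5 min at RT, then acetylcholine was added at 50nM. FDSS fluorescence was read 3 min; 15 concentrations, three runs.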

[14] = biological target: Muscarinic acetylcholine receptor M1 (Homo sapiens) (UniProt P11229); assay: Cholinergic receptor muscarinic 1 (CHRM1) small molecule agonists, cell-based qHTS assay (AID 1963589); note: nearly all actives have a fitted effect of over 35% in size
Method in brief: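 CHO cells stably expressing human CHRM1 were loaded with calcium dye for 1 h at 37 C, then compound was added in agonist mode. Intracellular calcium fluorescence was followed kinetically at 1 s intervals. Fifteen concentrations were tested in three independent runs.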

[15] = cAMP Responsive Elements (CRE) small molecule agonists, cell-based qHTS assay (AID 1963590)
Method in brief: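 CRE-bla HEK 293T cells, 2,000/well in DMEM with 10% dialyzed FBS and 25 mM HEPES, pre-incubated 18 h at 37 C, then exposed to compound 3 h at 37 C. Beta-lactamase reporter read with LiveBLAzer B/G FRET substrate after 2 h at room temperature.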

[16] = cAMP Responsive Elements (CRE) small molecule antagonists, cell-based qHTS assay (AID 1963591; active = well fitted inhibition curve with a large enough effect in the signal ratio in the repeat runs, not every such curve was filed as active; the % refers to the signal ratio)
Method in brief: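 CRE-bla HEK293T cells plated 18 h, then given compound plus NKH477 at 0.25 uM final for 3 h at 37C. Beta-lactamase reporter read with LiveBLAzer B/G FRET substrate after 2 h at room temperature.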

[17] = biological target: Beta-2 adrenergic receptor (Homo sapiens) (UniProt P07550); assay: Adrenergic beta2 receptor (ADRB2) small molecule antagonists, cell-based qHTS assay (AID 1963592); note: series mostly up to about 92 µM; nearly all actives have a fitted effect of over 50% in size
Chain of Beta-2 adrenergic receptor (Homo sapiens) (P07550 whole entry, looked up): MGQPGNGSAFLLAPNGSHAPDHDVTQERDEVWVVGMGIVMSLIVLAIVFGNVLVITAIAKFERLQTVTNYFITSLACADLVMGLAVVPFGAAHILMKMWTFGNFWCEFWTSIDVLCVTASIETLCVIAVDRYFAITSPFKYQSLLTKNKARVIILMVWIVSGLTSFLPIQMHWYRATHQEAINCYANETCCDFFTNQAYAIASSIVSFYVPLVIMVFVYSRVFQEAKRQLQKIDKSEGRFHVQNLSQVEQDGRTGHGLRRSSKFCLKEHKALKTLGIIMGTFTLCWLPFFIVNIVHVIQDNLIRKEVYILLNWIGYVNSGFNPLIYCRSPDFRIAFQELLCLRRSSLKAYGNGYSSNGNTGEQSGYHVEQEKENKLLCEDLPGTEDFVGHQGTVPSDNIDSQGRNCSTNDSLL
Method in brief: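 Cells (CHO, stable ADRB2 overexpression) incubated 18-20hr at 37C; compounds added from DMSO; agonist mix (1nM isoproterenol, 100uM IBMX, 25uM Ro-20-1724) added; 0.5hr RT; d2-cAMP and anti-cAMP-cryptate added; 1hr RT; 665/615 nm read.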

[18] = biological target: D(2) dopamine receptor (Homo sapiens) (UniProt P14416); assay: Dopamine D2 receptor (DRD2) small molecule antagonists, cell-based qHTS assay (AID 1963595; active = well fitted inhibition curve with a large enough effect in the signal ratio in the repeat runs, with a control signal flat; the % refers to the signal ratio)
Chain of D(2) dopamine receptor (Homo sapiens) (P14416 whole entry, looked up): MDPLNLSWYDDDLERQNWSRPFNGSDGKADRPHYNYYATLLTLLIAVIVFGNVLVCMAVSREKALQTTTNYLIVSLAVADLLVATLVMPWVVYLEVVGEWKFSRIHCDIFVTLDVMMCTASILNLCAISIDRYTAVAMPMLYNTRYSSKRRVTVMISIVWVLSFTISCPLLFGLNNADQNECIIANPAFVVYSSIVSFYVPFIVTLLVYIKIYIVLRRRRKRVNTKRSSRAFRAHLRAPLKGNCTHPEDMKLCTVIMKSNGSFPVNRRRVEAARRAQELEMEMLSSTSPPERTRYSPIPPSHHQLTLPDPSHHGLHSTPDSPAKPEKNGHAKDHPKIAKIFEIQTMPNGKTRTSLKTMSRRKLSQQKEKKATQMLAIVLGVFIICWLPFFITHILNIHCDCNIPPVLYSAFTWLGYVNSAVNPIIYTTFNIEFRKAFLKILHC
Method in brief: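 In this cell-based antagonist screen, compounds act for 10 min at room temperature before a 30 min challenge with 12 nM quinpirole and 200 nM NKH477. cAMP is quantified by HTRF competition in DRD2-HEK293 cells containing 0.1 mM Ro20-1724.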

[19] = biological target: D(2) dopamine receptor (Homo sapiens) (UniProt P14416); assay: Dopamine D2 receptor (DRD2) small molecule agonists, cell-based qHTS assay (AID 1963594); note: nearly all actives have a fitted effect of over 35% in size; note: potency is the fitted concentration of half-maximal effect
Method in brief: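 HEK293 cells stably expressing DRD2 were cultured 24 h at 37 C, then given Ro20-1724 (0.1 mM final) and compounds for 10 min at room temperature. NKH477 (200nM) was then added for 30 min. cAMP was read by HTRF.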

[20] = biological target: Beta-2 adrenergic receptor (Homo sapiens) (UniProt P07550); assay: Adrenergic beta2 receptor (ADRB2) small molecule agonists, cell-based qHTS assay (AID 1963593);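 note: CHO cells stably overexpressing human ADRB2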
Method in brief: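 CHO cells stably over-expressing ADRB2 were plated overnight at 37C, then dosed with compounds plus a stimulation mix containing 100uM IBMX and 25uM Ro-20-1724 for 0.5hr at room temperature. cAMP was measured by HTRF competition, 1hr.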
% is set by controls: 0 for no effect and ±100 for the full control effect.

[Cl][Sc]([Cl])[Cl]
inactive: Potency [1] | Potency [2] | Potency [3] | outcome [4] | outcome [5] | Potency [6] | Potency [7] | Potency [8] | Potency [9] | Potency [10] | Potency [11] | Potency [12] | Potency [13] | Potency [14] | Potency [15] | Potency [16] | Potency [17] | Potency [18]

CCOC(C)=O
inactive: Potency [1] | Potency [2] | Potency [3] | outcome [4] | outcome [5] | Potency [6] | Potency [7] | Potency [8] | Potency [9] | Potency [10] | Potency [12] | Potency [13] | Potency [14] | Potency [15] | Potency [17] | Potency [19]

O=S(O)(O)=S
inactive: activity change, negative = cytotoxicity [1] -0.897% [at 8.39 µM] | activity, positive = activation [2] -3.55% [at 8.39 µM] | activity change [3] 4.24% [at 5.22 µM, active compounds read high] | activation [4] -0.115% [at 6.97 µM] | activation [5] 0.868% [at 5.23 µM] | activation [6] 0.289% [at 5.99 µM] | activation [7] -2.47% [at 5.99 µM] | activity change, negative = cytotoxicity [8] -5.1% [at 5.99 µM] | activity change, negative = cytotoxicity [9] -0.464% [at 5.99 µM] | activation [10] -3.63% [at 5.99 µM] | activity, negative = inhibition [11] 5.27% [at 5.62 µM] | activation [12] 7.09% [at 7.02 µM] | activity, negative = inhibition [13] 0.0869% [at 5.58 µM] | activation [14] -0.0505% [at 6.97 µM] | activation [15] -0.269% [at 8.39 µM] | activity change, negative = inhibition [16] -0.372% [at 8.39 µM] | activity change, negative = inhibition [17] 6.54% [at 8.39 µM] | activation [19] -2.24% [at 8.39 µM] | activity change, negative = inhibition [18] -2.62% [at 8.38 µM]

CCCCCCCCCCCCS(=O)(=O)Cl
inactive: activity change, negative = cytotoxicity [1] -5.52% [at 19 µM] | activity, positive = activation [2] -14% [at 19 µM] | activity change [3] 1.68% [at 11.8 µM, active compounds read high] | activation [4] 0.356% [at 15.8 µM] | activation [5] -1.76% [at 11.8 µM] | activation [6] 0.955% [at 13.5 µM] | activation [7] -3.11% [at 13.6 µM] | activity change, negative = cytotoxicity [8] 0.65% [at 13.5 µM] | activity change, negative = cytotoxicity [9] -1.69% [at 13.5 µM] | activation [10] -3.88% [at 13.5 µM] | activity, negative = inhibition [11] 6.87% [at 12.7 µM] | activation [12] 18.9% [at 15.9 µM] | activity, negative = inhibition [13] 0.609% [at 12.6 µM] | activation [14] 0.179% [at 15.8 µM] | activation [15] 1.16% [at 19 µM] | activity change, negative = inhibition [16] -6.5% [at 18.9 µM] | Potency [20] | activation [19] 0.808% [at 19 µM] | activity change, negative = inhibition [18] -2.33% [at 18.9 µM]

CCCCCCCC/C=C/C(=O)O
inactive: Potency [1] | Potency [2] | Potency [3] | outcome [4] | outcome [5] | Potency [6] | Potency [7] | Potency [8] | Potency [9] | Potency [10] | Potency [11] | Potency [12] | Potency [13] | Potency [14] | Potency [16] | Potency [17] | Potency [19] | Potency [18]

Cc1cc(C(=O)O)ccc1[N+](=O)[O-]
inactive: Potency [1] | Potency [2] | Potency [3] | outcome [4] | outcome [5] | Potency [6] | Potency [7] | Potency [8] | Potency [10] | Potency [11] | Potency [12] | Potency [14] | Potency [16] | Potency [20] | Potency [19] | Potency [18]

CCN(CC)c1ccc2c(-c3ccc(S(=O)(=O)O)cc3S(=O)(=O)[O-])c3ccc(=[N+](CC)CC)cc-3oc2c1
inactive: Potency [2] | outcome [4] | outcome [5] | Potency [6] | Potency [7] | Potency [8] | Potency [10] | Potency [11] | Potency [13] | Potency [15] | Potency [16]
active: Potency [1] 17.8 µM | Potency [3] 45.1 µM | Potency [12] 56.7 µM | Potency [19] 24.5 µM
